This note sets out measurements from PubChem BioAssay (Tox21).

Records with an inconclusive call do not appear. Entries that show only a call come without a potency. A number with no mark means an inactive call. Calls of active or inactive are those of the source. Calls come from the whole dose curve; as a rule, active = well fitted inhibition curve with a large enough effect in the repeat runs; inconclusive = weak or mixed curves; inactive = flat fitted curve, though single readings scatter.

The test in a line: qHTS assay to identify small molecule HDAC inhibitors (AID 1259364). Note: top concentration of the series differs between compounds; nearly all actives have a fitted effect of over 45% in size. Conditions: HCT-116 HDAC-Glo I/II luminescence, 2 h; series mostly up to 92.4 µM. The source says: U.S. Tox21 Program National Center for Advancing Translational Sciences [NCATS] NIH Chemical Genomics Center [NCGC] U.S. Environmental Protection Agency [EPA] National Institutes of Environmental Health Sciences [NIEHS] National Toxicology Program [NTP] U.S. Food and Drug Administration [FDA] Tox21 Assay Overview: Histone deacetylases (HDACs) are a group of epigenetic enzymes that regulate gene expression by histone deacetylation. HDACs are capable of introducing epigenetic modifications and such aberrations contribute to the onset and progression of several human diseases, thus making HDACs a popular therapeutic target. For identifying endogenous class I/II HDAC inhibitors a homogenous, luminogenic HDAC I/II cell based assay was used to measure the relative activity of class I and II HDACs from cells. Wild type HCT-116 cells were used to screen Tox21 libraries for identifying class I/II HDAC inhibitors.
Tox21 Assay Protocol Summary: HCT-116 cells were dispensed at 1,500 per well in 5uL of culture medium into white solid bottom 1536-well plates (Greiner Bio-One, Monroe, NC) using a Multidrop Combi (Thermo Scientific, Waltham, MA) dispenser. The assay plates were incubated at 37 C and 5% CO2 for an overnight, and then 23nL of compounds dissolved in DMSO and positive control were transferred using a Pintool station (Wako, San Diego, CA). The assay plates were incubated at 37C and 5% CO2 for 2hr. After compound treatment, 4uL of HDAC-Glo reagent (Promega Corporation, Madison, WI) was added to each well of the assay plates using Flying Reagent Dispenser (FRD, Aurora Discovery, San Diego, CA) and incubated the assay plates at room temperature for 30min. The luminescence signal was quantified using a ViewLux plate reader (Perkin Elmer, Shelton, CT).
On the technique in general: qHTS replaces the single test concentration by a dilution series.
For the compound `C=CC(C)C#N` (stereo not given), the Potency result was “inactive”.
In the case of `CC(C)=CCCC(C)O` (stereo not given), the Potency result is “inactive”.
The same measure, in the same setting: next, `COc1cccc(CCc2ccccc2OCC(CN(C)C)OC(=O)CCC(=O)O)c1` (stereo not given): “inactive”; `CC1CNCC(C)O1` (stereo not given): “inactive”.
Same read-out and setting: next, `CC(C)(c1cc(Br)c(OCCO)c(Br)c1)c1cc(Br)c(OCCO)c(Br)c1`: “inactive”.
As for `COc1cc(C(C)C)c2c(c1)S(=O)(=O)N(COc1cc(=O)n3cccc(OCCN4CCCCC4)c3n1)C2=O`, the activity change, negative = inhibition was -2.47% [at 19 µM].
On the same count and under the same terms, as for `CCC(=O)CC(C)CC` (stereo not given), the figure is 2.62% [at 0.349 µM].
In the case of `C#CC(O)CCC` (stereo not given), the Potency result is “inactive”.
On the same count and under the same terms, next, `Cc1occc1SSc1ccoc1C`: “inactive”; `CC(=O)OC(OC(C)=O)c1ccc([N+](=O)[O-])o1`: “inactive”.
Still for that read-out and setting: as for `CCNc1nc(NC(C)CC)nc(OC)n1` (stereo not given), the entry is “inactive”.
`Brc1ccccc1-c1ccccc1`: the Potency entry was “inactive”.
The same measure, in the same setting: next, `O=C(Nc1ccc(Cl)cc1)Nc1ccc(Cl)c(C(F)(F)F)c1`: “inactive”.
Same read-out and setting: next, `CC(C)(c1cc(Br)c(O)c(Br)c1)c1cc(Br)c(O)c(Br)c1`: “inactive”; `CCCCOCC`: “inactive”.
Turning to `N[C@@H](CSSC[C@H](N)C(=O)O)C(=O)O`, the activity change, negative = inhibition was -1.21% [at 0.349 µM].
With `CC(C)(C)CC(C)(C)c1ccccc1O`, the Potency result is “inactive”.
The same measure, in the same setting: next, `CC(C)(C)c1cc(CCC(=O)NCCCCCCNC(=O)CCc2cc(C(C)(C)C)c(O)c(C(C)(C)C)c2)cc(C(C)(C)C)c1O`: “inactive”; `c1ccc(Sc2ccccc2)cc1`: “inactive”; `CN(C)CCOC(c1ccccc1)c1ccccc1` (tested in a mixture with another compound): “inactive”.
Same read-out and setting: next, `Cn1cnc2ncnc(N)c21`: “inactive”; `C=CC(=C)CCC=C(C)C`: “inactive”; `C1CC(COCC2CO2)CCC1COCC1CO1` (stereo not given): “inactive”.
The same measure, in the same setting: as for `CCc1cccc(C)c1`, the entry is “inactive”; as for `O=Cc1ccc(F)cc1`, “inactive”; as for `CCc1ccc(C)nc1`, “inactive”.
Take `O=S(O)O`: the activity change, negative = inhibition was 2.9% [at 19 µM].
For `O=C(O)CCCCCCC(=O)O`, the Potency result is “inactive”.
Still for that read-out and setting: next, `CO[Si](CCC1CCC2OC2C1)(OC)OC` (stereo not given): “inactive”; `CC(=O)Nc1ccc(O)cc1`: “inactive”; `Cc1nc(Nc2ncc(C(=O)Nc3c(C)cccc3Cl)s2)cc(N2CCN(CCO)CC2)n1`: “inactive”.
On the same count and under the same terms, next, `O=C1NC2CCCCN2C12CCN(CCCN1c3ccccc3CCc3ccc(Cl)cc31)CC2` (stereo not given): “inactive”; `CCCCCCCCCCCCCC[n+]1ccccc1`: “inactive”.
Same read-out and setting: as for `Cc1cc2c(C(C)C)c(O)c(O)c(C=O)c2c(O)c1-c1c(C)cc2c(C(C)C)c(O)c(O)c(C=O)c2c1O`, the entry is “inactive”; as for `CCO[Si](CCCSSSSCCC[Si](OCC)(OCC)OCC)(OCC)OCC`, “inactive”.
`CCCCCCCCCCCC(=O)N(CC)CC`: the Potency entry was “inactive”.
On the same count and under the same terms, as for `NC(=O)C(=O)N/N=C/c1ccc([N+](=O)[O-])o1`, the entry is “inactive”; as for `Cc1cc(=O)[nH]c(=O)[nH]1`, “inactive”.
On the same count and under the same terms, as for `CC(=O)Oc1ccc(C2(c3ccc(OC(C)=O)cc3)C(=O)Nc3ccccc32)cc1`, the entry is “inactive”; as for `CCc1cccc(CC)c1NC(=O)C(=O)O`, “inactive”.
